Assay results published in PubChem BioAssay (NCI).
“And” between values parts separate entries of the source, which are not always exact repeats. Equal entries are not always repeated. About 83,000 compounds went through this panel and 20% of them were active in at least one assay; those are over-represented in the sample as a whole.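 Negative percent growth values reflect cell death: -40 means 40% of the cells present at the start died, and -100 means all died.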 The source made the active and inactive calls.

test system: CCRF-CEM leukemia; experiment: NCI-60 one-dose screen, 48 h (100 = growth as untreated, 0 = no growth, -100 = all killed); settings: 10 µM
Protocol: Growth inhibition of the CCRF-CEM human tumor cell line is measured as a screen for anti-cancer activity. Cells are grown in 96 well plates and exposed to the test compound for 48 hours. Compounds are tested at a single concentration, which is 10^-5 M for most compounds. The reported endpoint is percent growth (GI% or GIPRCNT), where numbers from 0 - 100% represent growth inhibition, and numbers from -100% - 0 represent cell death. For example, a value of 40 represents 60% growth inhibition. A value of 0 means no net growth occurred over the course of the experiment. A value of -40 indicates 40% of cells at the beginning of the experiment died by the end of the experiment. A value of -100 means all cells are dead at the end of the experiment.
NCI-60 Human Tumor Cell Lines Screen was performed using the standard one-dose NCI protocol, which is described in more detail at https://dtp.cancer.gov/discovery_development/nci-60/default.htm.
Compounds with GIPRCNT values below 10 were considered active. Activity score was based on GIPRCNT using the following formula: […]
Score is 0 for GIPRCNT values of 100 or above, 50 for GIPRCNT values of 0, and 100 for GIPRCNT values of -100.

SMILES | growth
O=C(O)CCCc1ccc(N(CCCl)CCCl)cc1 | 71.9% (inactive) and 46.6% (inactive)

same assay, conditions: 10 µM unless noted

SMILES | growth
c1ccc2c(c1)sc1ccccc12 | 103% (inactive)
CNC(=O)O/N=C(\SC)C(=O)N(C)C | 92.2% (inactive)
S=P(SP(=S)(c1ccccc1)c1ccccc1)(c1ccccc1)c1ccccc1 | -61.3% (active)
O=C(O)C(Br)CBr (stereo not given) | 96.3% (inactive)
C[N+]1(C)CCCC1c1cccnc1 (stereo not given) | 97.6% (inactive)
CC[C@H](C)[C@H]1O[C@]2(C=C[C@@H]1C)C[C@@H]1C[C@@H](C/C=C(\C)[C@@H](O[C@H]3C[C@H](OC)[C@@H](O[C@H]4C[C@H](OC)[C@@H](NC)[C@H](C)O4)[C@H](C)O3)[C@@H](C)/C=C/C=C3\CO[C@@H]4[C@H](O)C(C)=C[C@@H](C(=O)O1)[C@]34O)O2 | -43% (active)
CCCCCCCCCCCCCCCC[N+](C)(C)C | -51.4% (active) and 1.36% (active)
C[C@]12CCc3sc(Nc4ccc(F)cc4F)nc3C1=CC[C@@H]1[C@@H]2CC[C@]2(C)C(=O)CC[C@@H]12 | 10.1% (inactive)
O=S1(=O)OCCO1 | 94.6% (inactive)
COC1C(O)CC(OC2CC(Oc3cc4cc5c(c(O)c4c(O)c3C)C(=O)[C@@H](OC3CC(OC4CC(OC6CC(C)(O)C(OC(C)=O)C(C)O6)C(O)C(C)O4)C(O)C(C)O3)[C@H]([C@H](OC)C(=O)[C@@H](O)[C@@H](C)O)C5)OC(C)C2OC(C)=O)OC1C (stereo not given in full) | -8.99% (active)
O=[N+]([O-])c1ccc(OCc2ccc(S(=O)(=O)F)c(Cl)c2)c(Cl)c1 | 87.9% (inactive)
O=c1[nH]c(=O)n(Cl)c(=O)n1Cl | 101% (inactive) and 104% (inactive)
Nc1ccc(P(=O)(O)O)cc1 | 97.5% (inactive) and 95.4% (inactive)
CCC1(NC(=O)c2cc(F)c(F)c(F)c2F)C(=O)NC(=O)N(C(C)C)C1=O (stereo not given) | 87.3% (inactive)
Cc1cc[c-]cc1.Fc1c[c-]c(-c2ccccn2)c(F)c1.[Pt+2].c1ccc([PH+](c2ccccc2)c2ccccn2)cc1 | 19.9% (inactive)
CCCCn1c(=O)c(C(=O)NCc2ccccc2Cl)c(O)c2ccccc21 | 43.7% (inactive)
COc1ccc2c(c1)c(-c1nc(-c3cn(C)c4ncccc34)cs1)cn2CCCCN1CCOCC1 | 2.06% (active)
CC1=C2[C@H]3OC(=O)[C@@H](C)[C@@H]3CC[C@@]2(C)C=CC1=O | 94.6% (inactive)
CC[C@H](C)[C@H](NC(=O)[C@H]1CCCCN1C)C(=O)N(C)[C@H](CCc1nc(C(=O)N[C@@H](Cc2ccccc2)C[C@H](C)C(=O)O)cs1)C(C)C | 14.9% (inactive)

SMILES | growth
CC/C(Cc1ccccc1)=C(\c1ccc(OCCN2CCCC2)cc1)c1ccc(OC(=O)NCc2ccccc2)cc1 | 33.7% (inactive)
CC1(C)S[C@H]2CC[C@H]3OC(=O)[C@@H]1N23 | 82.9% (inactive)
CCOC(=O)c1ccccc1C(=O)OCC | 94.8% (inactive)
NC(N)=NC(N)=Nc1ccc(Cl)cc1 | 89.7% (inactive)
Cc1cc[n+](CCc2ccccc2)cc1 | 101% (inactive)
Cc1nnc([S-])o1.[Au+].c1ccc([PH+](c2ccccc2)c2ccccc2)cc1 | 11.1% (inactive)
CC(C)CCC1C(=O)NC(=O)NC1=O | 106% (inactive)
CC(Oc1ccc(-c2ccccc2)cc1)C(=O)O (stereo not given) | 98.4% (inactive)
C#Cc1cccc(Nc2nc(Cl)nc3cc(NC(=O)CF)ccc23)c1 | 93.4% (inactive)
CCCCCCCCCCCCCCCC[N+](C)(C)Cc1ccccc1 | -22% (active) and -30.1% (active)
N#CC(NC(=O)CCl)=C(Cl)Cl | -21.9% (active)
O=C(O)C(F)F | 110% (inactive)
CCCCOCCOP(=O)(OCCOCCCC)OCCOCCCC | 110% (inactive)
C[C@]12CC[C@H]3[C@@H](C[C@@H]4SC(Nc5cccc(F)c5)=N[C@@]45CC(=O)CC[C@]35C)[C@@H]1CCC2=O | 4.95% (active)
C[C@]12CC[C@H](O)C[C@@H]1CC[C@@H]1[C@@H]2CC[C@]2(C)OC(=O)CC[C@@H]12 | 114% (inactive)
N#CC(N)c1ccccc1 (stereo not given) | 107% (inactive)
O=[P+](O)c1cccnc1 | 98.3% (inactive)
C=CC1CN2CCC1CC2C(O)c1ccnc2ccccc12 (stereo not given) | 304% (inactive)
C[C@]12CC[C@H]3[C@@H](C[C@@H]4SC(Nc5ccccc5)=N[C@@]45C/C(=N/O)CC[C@]35C)[C@@H]1CCC2=O | 8.6% (active)

same assay, conditions: 75 µM

SMILES | growth
O=C(O)CCCc1ccc(N(CCCl)CCCl)cc1 | -7.66% (active)
